Test [1] deals with Human papillomavirus type 1a protein E7 (residues 44-93). In words: small molecules binding HPV E7 44-93 – biochemical, small-molecule microarray, residues 44-93, 635 nm fluorescence, primary screen (AID 1108).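 Further: E7 fragment applied at 1 µg/mL in TBST for 1 h at 4 C; score combines spot fluorescence with its signal to noise ratio.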 The following applies: fluorescence 635 nm, higher = more signal.
Test [2] in a line: hepatitis C replication reporter changes, two-sided – Huh7 cells, luciferase reporter, HCV replication inhibitor project, primary screen (AID 1109).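 Further: huh7 hepatoma cells harbouring a luciferase neomycin HCV replicon reporter; luciferase luminescence as measure of HCV replicon replication; test concentration not given here.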 The following applies: Huh7 HCV replicon luciferase reporter, 48 h; higher = more signal. For orientation: In a reporter assay the amount or activity of a reporter protein is the signal.
In test [3] the target is Left-right determination factor 2 (Homo sapiens) (UniProt O00292). In words: small molecules binding LEFTY2 protein – biochemical, small-molecule microarray, 635 nm fluorescence scan, primary screen (AID 1110). The following applies: higher = more signal.
Left-right determination factor 2 (Homo sapiens), sequence (O00292 whole entry, looked up): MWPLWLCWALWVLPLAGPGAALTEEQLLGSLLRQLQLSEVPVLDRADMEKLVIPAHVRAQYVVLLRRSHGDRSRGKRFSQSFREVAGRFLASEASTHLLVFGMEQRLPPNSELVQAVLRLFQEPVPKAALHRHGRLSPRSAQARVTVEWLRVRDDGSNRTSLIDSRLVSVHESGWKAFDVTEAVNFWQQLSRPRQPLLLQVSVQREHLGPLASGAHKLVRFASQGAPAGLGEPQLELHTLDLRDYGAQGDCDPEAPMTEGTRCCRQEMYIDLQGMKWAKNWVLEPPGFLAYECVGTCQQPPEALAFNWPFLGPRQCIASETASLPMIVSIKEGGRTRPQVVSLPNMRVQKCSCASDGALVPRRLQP
The target in test [4] is Calmodulin-1 (Homo sapiens) (UniProt P0DP23). In words: small molecules binding calmodulin-1 with EGTA – biochemical, small-molecule microarray, Cy5-labelled CALM1, profiling panel (AID 1111).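 Further: labelled calmodulin applied in Tris saline Tween buffer holding calcium plus EGTA and DTT.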 The following applies: Cy5-CALM1 binding fluorescence, higher = more signal.
The target is the same in test [5]. Put plainly: small molecules binding Ca-loaded calmodulin-1 – biochemical, small-molecule microarray, Cy5-labelled CALM1, plus calcium, artefact control for SMM control-protein annotation, profiling panel (AID 1112).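 Further: score merges spot fluorescence with signal to noise from triplicate slides.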 The following applies: Cy5-CALM1 binding fluorescence, higher = more signal.
A short description of test [6]: probe aWnt5a binding to arrayed compounds – biochemical, biotinylated probe, 635/667 nm fluorescence, primary screen (AID 1113).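 Further: score merges 667 nm fluorescence intensity with signal-to-noise per printed feature.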 The following applies: small-molecule microarray, higher = more signal.
A short description of test [7]: probe aShh binding to arrayed compounds – biochemical, biotinylated probe, 635/667 nm fluorescence, primary screen (AID 1114).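 Further: probe is biotin-labelled aShh protein from a stem cell growth factor screen; measures binding of labelled protein to compounds printed on the slide; score merges feature fluorescence at 667 nm with signal-to-noise.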 The following applies: small-molecule microarray, higher = more signal.
Test [8] in a line: probe aNog binding to arrayed compounds – biochemical, biotinylated probe, 635/667 nm fluorescence, primary screen (AID 1115).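 Further: probe is biotinylated aNog protein used at 0.15 µg/mL for 1 h at 4 C; z-score combines 667 nm fluorescence of each spot with its signal to noise.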 The following applies: small-molecule microarray, higher = more signal.
In test [9] the target is Torsin-1A-interacting protein 1 (Homo sapiens) (UniProt Q5JTV8). Put plainly: compound microarray binding of lysate hLAP1 – cell lysate, small-molecule microarray, COS7 lysate, 635/667 nm fluorescence, primary screen (AID 1116). The following applies: 635 nm fluorescence, higher = more signal.
Torsin-1A-interacting protein 1 (Homo sapiens), sequence (Q5JTV8 whole entry, looked up): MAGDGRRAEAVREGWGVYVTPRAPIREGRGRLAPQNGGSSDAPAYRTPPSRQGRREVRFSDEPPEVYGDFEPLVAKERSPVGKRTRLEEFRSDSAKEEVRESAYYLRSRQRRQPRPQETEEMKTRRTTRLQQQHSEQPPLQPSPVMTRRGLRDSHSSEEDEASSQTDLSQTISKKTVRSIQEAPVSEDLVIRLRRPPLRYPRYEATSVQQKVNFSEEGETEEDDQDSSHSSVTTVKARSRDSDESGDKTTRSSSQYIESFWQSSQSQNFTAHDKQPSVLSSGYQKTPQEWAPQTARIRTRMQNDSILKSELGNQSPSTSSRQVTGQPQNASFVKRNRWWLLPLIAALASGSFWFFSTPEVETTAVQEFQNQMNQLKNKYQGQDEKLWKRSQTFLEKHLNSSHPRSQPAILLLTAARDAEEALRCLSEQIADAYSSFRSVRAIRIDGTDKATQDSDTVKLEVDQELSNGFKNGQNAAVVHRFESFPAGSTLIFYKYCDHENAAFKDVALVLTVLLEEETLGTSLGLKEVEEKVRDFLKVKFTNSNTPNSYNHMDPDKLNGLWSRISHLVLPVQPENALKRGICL
Test [10] has as its target Alpha-bungarotoxin (Bungarus multicinctus) (UniProt P60615). Put plainly: compounds binding labelled alpha-BTX control protein – biochemical, small-molecule microarray, Alexa647 label, 635/667 nm fluorescence, artefact control for SMM control protein annotation, profiling panel (AID 1117). The following applies: alpha-BTX-A647 binding fluorescence, higher = more signal.
Another test has as its target Albumin (Bos taurus) (UniProt P02769). In words: compounds binding labelled BSA control protein – biochemical, small-molecule microarray, Alexa647 label, 635/667 nm fluorescence, artefact control for SMM control protein annotation, profiling panel (AID 1118).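 Further: score merges 667 nm emission intensity and signal-to-noise per printed compound spot.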 The following applies: BSA-A647 binding, fluorescence 635 nm, higher = more signal.
The nature of test [11]: probe aXIP binding to arrayed compounds – biochemical, NeuroSMM set, 635/667 nm fluorescence, primary screen (AID 1119).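 Further: probe is the protein aXip251-270 applied at 1 µg/mL to compound-printed slides; binding of probe to printed compounds measured as 667 nm fluorescence plus signal to noise.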 The following applies: small-molecule microarray, higher = more signal, called active from +8 up or from −8 down.
Test [12] in a line: probe aNOTCH3 binding on compound microarray – biochemical, small-molecule microarray, 635/667 nm fluorescence, primary screen (AID 1120).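 Further: probe is a biotin-tagged antibody raised against NOTCH3 rather than NOTCH3 protein; score merges spot fluorescence near 667 nm with spot signal to noise.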 The following applies: higher = more signal.
The nature of test [13]: probe aNOTCH2 binding on compound microarray – biochemical, small-molecule microarray, 635/667 nm fluorescence, primary screen (AID 1121).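 Further: score merges feature fluorescence read at 667 nm with its signal to noise.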 The following applies: higher = more signal.
Test [14] deals with Carbonic anhydrase 2 (Homo sapiens) (UniProt P00918). Put plainly: compounds binding carbonic anhydrase 2 – biochemical, small-molecule microarray, Alexa647-labelled CAII, profiling panel (AID 1122). The following applies: CAII-A647 binding fluorescence, higher = more signal.
Test [15] can be described thus: COS7 lysate on small-molecule microarray, probe aHis, 635 nm (AID 1123).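 Further: z-score combines 667nm fluorescence intensity with signal-to-noise per printed compound spot.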 The following applies: COS7 cell lysate, fluorescence, higher = more signal.
Test [16] is described as follows: probe aLAP1 signal on lysate-treated microarray – cell lysate, small-molecule microarray, COS7 lysate, primary screen (AID 1124).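 Further: lysate comes from COS7 cells expressing LAP1 and is applied at 0.3 µg/mL; score merges spot fluorescence near 667 nm with signal-to-noise over triplicate slides.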 The following applies: probe aLAP1, fluorescence, higher = more signal.
The next test deals with Sam68 (KHDRBS1). In words: compounds binding KHDRBS1 protein – biochemical, small-molecule microarray, 635 nm fluorescence, primary screen (AID 1125).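 Further: score merges 667 nm channel intensity with signal to noise over triplicate slides.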 The following applies: higher = more signal.
Test [17] deals with Chordin-like protein 2 (CHRDL2). In words: compounds binding chordin-like 2 – biochemical, small-molecule microarray, 635 nm fluorescence, primary screen (AID 1126).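 Further: printed compound slides probed with Chrdl2 protein at 4 µg/mL for 1 h at 4 C; score merges 667 nm emission intensity with signal to noise over three replicate slides.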 The following applies: fluorescence 635 nm, higher = more signal.
Test [18] concerns the target Concanavalin-A (Canavalia ensiformis) (UniProt P02866). In words: compounds binding concanavalin A lectin – biochemical, small-molecule microarray, Alexa647 label, 635 nm, artefact control for SMM control protein annotation, primary screen (AID 1127).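 Further: z combines 667 nm emission intensity with signal-to-noise across three replicate slides.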 The following applies: ConA-A647 binding fluorescence, higher = more signal.

Calls of active or inactive are those of the source.

Albumin (Bos taurus), sequence (P02769 whole entry, looked up): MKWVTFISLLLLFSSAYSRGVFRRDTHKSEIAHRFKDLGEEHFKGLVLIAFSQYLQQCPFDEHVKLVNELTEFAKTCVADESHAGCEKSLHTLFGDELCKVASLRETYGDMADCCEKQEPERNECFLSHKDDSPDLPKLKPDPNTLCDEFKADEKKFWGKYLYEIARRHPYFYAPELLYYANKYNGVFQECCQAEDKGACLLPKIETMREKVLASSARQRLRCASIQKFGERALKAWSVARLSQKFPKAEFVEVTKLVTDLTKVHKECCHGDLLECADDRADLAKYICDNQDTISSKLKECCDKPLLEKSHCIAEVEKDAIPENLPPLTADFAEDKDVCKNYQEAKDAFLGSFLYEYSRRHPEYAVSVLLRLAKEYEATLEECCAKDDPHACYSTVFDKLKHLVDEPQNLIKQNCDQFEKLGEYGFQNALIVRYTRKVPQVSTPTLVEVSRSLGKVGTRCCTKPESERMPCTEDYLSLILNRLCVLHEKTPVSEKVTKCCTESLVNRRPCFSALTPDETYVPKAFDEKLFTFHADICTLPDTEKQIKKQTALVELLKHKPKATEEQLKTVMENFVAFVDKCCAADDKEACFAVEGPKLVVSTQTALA
Concanavalin-A (Canavalia ensiformis), sequence (P02866 whole entry, looked up): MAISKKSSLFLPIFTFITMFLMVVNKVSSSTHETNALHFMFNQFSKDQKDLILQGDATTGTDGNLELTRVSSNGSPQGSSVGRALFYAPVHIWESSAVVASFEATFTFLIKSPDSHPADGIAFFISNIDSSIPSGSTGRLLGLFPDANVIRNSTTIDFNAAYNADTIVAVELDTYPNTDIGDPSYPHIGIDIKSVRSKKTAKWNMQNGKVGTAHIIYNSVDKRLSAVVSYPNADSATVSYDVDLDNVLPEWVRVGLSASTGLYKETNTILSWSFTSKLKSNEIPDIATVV
Alpha-bungarotoxin (Bungarus multicinctus), sequence (P60615 whole entry, looked up): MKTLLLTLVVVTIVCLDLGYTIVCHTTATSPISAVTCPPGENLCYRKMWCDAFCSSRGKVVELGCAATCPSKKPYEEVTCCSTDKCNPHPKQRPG

Consider `N#Cc1ccc(C(O)C2C=CC3C(=O)NC(=O)C3N2Nc2ccccn2)cc1` (stereo not given), for which the composite z-score in test [1] was 0.447; in test [3], 0.286; in test [4], 0.2; in [5], -0.272; in test [6] it was -0.178; in [7], 0.151. Moreover, the composite z-score in [8] is 0.287; in test [9], -0.298; in [10], 0.617; in the test with Albumin (Bos taurus), 0.95; in test [12], 0.0297; in [13], -0.0907. In addition, the composite z-score in [14] is 0.854; in [15], 0.767; in test [16], 0.711; in the test on Sam68 (KHDRBS1), -0.106; in [17], 0.31; in test [18], 0.468. For the same compound, in test [2], the z-score is -0.676. Further, in test [11], the composite Z-score was -0.483 (inactive).
On to `CC(C)C[C@@H]1NC(=O)[C@@H]2C[C@H](C(=O)NCCCC[N+](C)(C)C)[C@H](c3ccc(O)cc3)N2C1=O`, for which the composite z-score in [1] was 0.39; in test [3] it was 1.05; in [4], -0.928; in test [5], -0.768; in [6], 0.0031; in test [7], 0.199. Moreover, the composite z-score in test [8] is 0.114; in test [9], 1.24; in test [10], 0.789; in the test with Albumin (Bos taurus), -0.857; in [12] it was -0.0866; in [13] it was -0.153. In addition, the composite z-score in test [14] came out at 0.705; in test [15], 0.83; in test [16] it was 0.678; in the test with Sam68 (KHDRBS1), 1.09; in [17], 1.37; in test [18], 1.02. In [2], this compound had a z-score of -0.996. In test [11], the composite Z-score is 0.541 (inactive).
For the compound `CCOC(=O)C1=CC[C@@H](c2ccccc2)N(S(=O)(=O)c2ccc(C)cc2)[C@H]1C#N`, the composite z-score in test [1] was 0.894; in test [3] it was 0.116; in test [4], 0.906; in test [5] it was 0.658; in test [6], 0.0044; in test [7] it was -0.16. Also, the composite z-score in test [8] was -0.59; in [9], 1.03; in [10], -0.06; in the test with Albumin (Bos taurus), 0.721; in [12], 0.213; in test [13] it was 0.0362. The composite z-score in [14] is 0.76; in test [15], 1.67; in [16], 0.254; with Sam68 (KHDRBS1), 1.2; in test [17] it was -0.232; in test [18], 1.15. The compound also showed a z-score in test [2] of -1.76. In test [11], the composite Z-score is 0.718 (inactive).
In the case of `CCCCN1CC=CC23O[C@@H]4/C=C\CCC(C)OC(=O)C4[C@H]2C(=O)N(C(C)CO)[C@@H]3C1=O` (stereo not given in full), the composite z-score was -1.13 in test [1]; -0.0716 in test [3]; -0.325 in test [4]; -1.04 in [5]; -0.178 in test [6]; -0.2 in test [7]. Also, the composite z-score was -0.188 in test [8]; 0.201 in test [9]; -0.606 in test [10]; -1.58 in the test with Albumin (Bos taurus); -0.0498 in test [12]; -0.0907 in test [13]. Further, the composite z-score was 0.822 in [14]; -0.986 in [15]; 0.103 in test [16]; -0.879 in the test with Sam68 (KHDRBS1); -0.0668 in test [17]; -0.59 in test [18]. The compound also registered a z-score in test [2] of 0.263. Further, the composite Z-score in [11] was 0.319 (inactive).
`CCC[C@@H]1C=C(C(=O)OCC)[C@H](c2ccccc2)N1S(=O)(=O)c1ccc(C)cc1`: the composite z-score in test [1] is 1.04; in test [3], 1.06; in [4], 1.99; in [5], 0.409; in test [6] it was 0.145; in test [7], -0.195. For the same compound, the composite z-score was -0.413 in [8]; 1.69 in [9]; 1.26 in [10]; 0.854 with Albumin (Bos taurus); 0.341 in test [12]; 0.273 in [13]. For the same compound, the composite z-score was 0.214 in test [14]; -0.0844 in [15]; 1.29 in [16]; 1.3 in the test on Sam68 (KHDRBS1); 0.0538 in test [17]; 1.11 in test [18]. In test [2], this compound gave a z-score of -1.84. For the same compound, the composite Z-score in [11] was 0.142 (inactive).
For `C=CC[C@]1(C(=O)N(C)C)COC(c2ccc(OCCCO)cc2)=N1`, the composite z-score was 0.326 in test [1]; -0.616 in test [3]; 2.62 in test [4]; -0.372 in [5]; -0.113 in test [6]; 0.334 in test [7]. The composite z-score in test [8] is -0.246; in test [9] it was 2.09; in test [10], 0.113; with Albumin (Bos taurus), 0.795; in test [12], 0.298; in test [13], 0.107. The composite z-score in test [14] was 0.914; in test [15] it was 3.5; in test [16], 1.41; in the test with Sam68 (KHDRBS1), 1.25; in test [17], -0.492; in [18], 0.673. The compound also showed a z-score in test [2] of 1.55. Moreover, in test [11], the composite Z-score is -0.0102 (inactive).

The record behind these values is PubChem BioAssay.
